From the supplement of paper PMC6992640
± gives the standard deviation of the averaged measurements.

Assays:
Experiment in all cases: cell viability (% of vehicle); higher = less cytotoxic
Details in all cases: 10 µM; 72 h
HCI01 = tested on: HCI01 (cells of a triple-negative basal-like breast cancer xenograft)
HCI03 = tested on: HCI03 (cells of an ER-positive luminal breast cancer xenograft)
HCI09 = tested on: HCI09 (cells of a triple-negative luminal androgen receptor type breast cancer xenograft)
HCI11 = tested on: HCI11 (cells of an ER-positive luminal breast cancer xenograft)
HCI13 = tested on: HCI13 (cells of an ER-positive luminal breast cancer xenograft)
HCI16 = tested on: HCI16 (cells of a triple-negative basal-like breast cancer xenograft)
UCD52 = tested on: UCD52 (cells of a triple-negative basal-like breast cancer xenograft)
WHIM2 = tested on: WHIM2 (cells of a triple-negative basal-like breast cancer xenograft)
WHIM30 = tested on: WHIM30 (cells of a triple-negative basal-like breast cancer xenograft)
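Also: PDX cells carrying CMV promoter-driven luciferase, viability read as total photon flux per second by IVIS imaging following D-luciferin, vehicle control 0.1% DMSO.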

## N#Cc1ccc(C(c2ccc(C#N)cc2)n2cncn2)cc1 [Letrozole]
HCI01
  cell viability: 111 ± 7.6
HCI03
  cell viability: 99.1
HCI09
  cell viability: 98.4 ± 3.9
HCI11
  cell viability: 102
HCI13
  cell viability: 88.2 ± 5.6
HCI16
  cell viability: 99.1
UCD52
  cell viability: 126 ± 15
WHIM2
  cell viability: 73.7 ± 21
WHIM30
  cell viability: 126 ± 8.4

## CC(CN(C)C)CN1c2ccccc2CCc2ccccc21.O=C(O)/C=C\C(=O)O (stereo unspecified) [Trimipramine (maleate)]
HCI01
  cell viability: 99.2 ± 13
HCI03
  cell viability: 101
HCI09
  cell viability: 91.6 ± 9.4
HCI11
  cell viability: 69
HCI13
  cell viability: 92.2 ± 2.7
HCI16
  cell viability: 105
UCD52
  cell viability: 86.9 ± 1.5
WHIM2
  cell viability: 77.6 ± 15
WHIM30
  cell viability: 93.3 ± 1.9

## NS(=O)(=O)Cc1noc2ccccc12 [Zonisamide]
HCI01
  cell viability: 96.13 ± 0.4
HCI03
  cell viability: 136
HCI09
  cell viability: 90 ± 5
HCI11
  cell viability: 108
HCI13
  cell viability: 117 ± 18
HCI16
  cell viability: 99.1
UCD52
  cell viability: 130 ± 16
WHIM2
  cell viability: 92.9 ± 7.1
WHIM30
  cell viability: 129 ± 3.9

## CCOC(=O)c1ccc(OC(=O)CCCCCN=C(N)N)cc1.CS(=O)(=O)O [Gabexate mesylate]
HCI01
  cell viability: 170 ± 9.1
HCI03
  cell viability: 122
HCI09
  cell viability: 98 ± 3.2
HCI11
  cell viability: 147
HCI13
  cell viability: 96.8 ± 1.2
HCI16
  cell viability: 159
UCD52
  cell viability: 142 ± 6.2
WHIM2
  cell viability: 111 ± 10
WHIM30
  cell viability: 180 ± 27

## CCc1cc(C(N)=S)ccn1 [Ethionamide]
HCI01
  cell viability: 105 ± 11
HCI03
  cell viability: 111
HCI09
  cell viability: 100 ± 3.6
HCI11
  cell viability: 104
HCI13
  cell viability: 136 ± 15
HCI16
  cell viability: 100
UCD52
  cell viability: 82.3 ± 9.9
WHIM2
  cell viability: 92.7 ± 8.7
WHIM30
  cell viability: 98.5 ± 9.4

## Cl.O=C(Nc1ccccc1)OCC(CN1CCCCC1)OC(=O)Nc1ccccc1 (stereo unspecified) [Diperodon HCl]
HCI01
  cell viability: 99 ± 2.1
HCI03
  cell viability: 124
HCI09
  cell viability: 97.9 ± 2.3
HCI11
  cell viability: 119
HCI13
  cell viability: 162 ± 49
HCI16
  cell viability: 138
UCD52
  cell viability: 84.2 ± 13
WHIM2
  cell viability: 94.3 ± 20
WHIM30
  cell viability: 167 ± 16

## C=C1CCC(O)CC1=CC=C1CCCC2(C)C1CCC2C(C)C=CC(C)C(C)C (stereo unspecified) [Vitamin D2 (Ergocalciferol)]
HCI01
  cell viability: 118 ± 26
HCI03
  cell viability: 101
HCI09
  cell viability: 61.9 ± 14
HCI11
  cell viability: 95.2
HCI13
  cell viability: 58.8 ± 16
HCI16
  cell viability: 77.9
UCD52
  cell viability: 65.5 ± 2.4
WHIM2
  cell viability: 40.7 ± 13
WHIM30
  cell viability: 89.1 ± 10

## CO/C(O)=N/[C@H](C(=O)N1CC2(CC2)C[C@H]1c1ncc(-c2ccc3c(c2)C(F)(F)c2cc(-c4ccc5nc([C@@H]6[C@H]7CC[C@H](C7)N6C(=O)[C@@H](/N=C(\O)OC)C(C)C)[nH]c5c4)ccc2-3)[nH]1)C(C)C [Ledipasvir]
HCI01
  cell viability: 103 ± 1.7
HCI03
  cell viability: 94.4
HCI09
  cell viability: 55.6 ± 3.8
HCI11
  cell viability: 80.6
HCI13
  cell viability: 99 ± 8.5
HCI16
  cell viability: 72.3
UCD52
  cell viability: 73.6 ± 4.1
WHIM2
  cell viability: 64.9 ± 9.5
WHIM30
  cell viability: 104 ± 1.1

## Clc1ccc(C(Cn2ccnc2)OCc2csc3c(Cl)cccc23)c(Cl)c1.O=[N+]([O-])O (stereo unspecified) [Sertaconazole nitrate]
HCI01
  cell viability: 113 ± 34
HCI03
  cell viability: 85.1
HCI09
  cell viability: 53.6 ± 39
HCI11
  cell viability: 103
HCI13
  cell viability: 44.6 ± 5.4
HCI16
  cell viability: 103
UCD52
  cell viability: 107 ± 58
WHIM2
  cell viability: 150 ± 36
WHIM30
  cell viability: 123 ± 12

## COc1cc(OC)c(C(=O)CCCN2CCCC2)c(OC)c1.Cl [Buflomedil HCl]
HCI01
  cell viability: 95.4 ± 3.3
HCI03
  cell viability: 131
HCI09
  cell viability: 95.6 ± 15
HCI11
  cell viability: 94.4
HCI13
  cell viability: 86.6 ± 2.6
HCI16
  cell viability: 122
UCD52
  cell viability: 92.5 ± 16
WHIM2
  cell viability: 117 ± 28
WHIM30
  cell viability: 134 ± 2.4

## C[N+](C)(C)CCOC(=O)CCC(=O)OCC[N+](C)(C)C.O.O.[Cl-].[Cl-] [Succinylcholine Chloride Dihydrate]
HCI01
  cell viability: 109 ± 8
HCI03
  cell viability: 104
HCI09
  cell viability: 96.9 ± 9.6
HCI11
  cell viability: 97.2
HCI13
  cell viability: 112 ± 16
HCI16
  cell viability: 101
UCD52
  cell viability: 61.6 ± 1.2
WHIM2
  cell viability: 89.3 ± 5.8
WHIM30
  cell viability: 133 ± 22

## CC(Cn1cnc2c(N)ncnc21)OCP(=O)(O)O (stereo unspecified) [Tenofovir]
HCI01
  cell viability: 89.1 ± 9.4
HCI03
  cell viability: 123
HCI09
  cell viability: 103 ± 15
HCI11
  cell viability: 106
HCI13
  cell viability: 112 ± 11
HCI16
  cell viability: 116
UCD52
  cell viability: 90.6 ± 6.9
WHIM2
  cell viability: 99.3 ± 14
WHIM30
  cell viability: 121.3 ± 1.2

## CCCC1CC(C(=O)NC(C(C)Cl)C2OC(SC)C(OP(=O)(O)O)C(O)C2O)N(C)C1 (stereo unspecified) [Clindamycin Phosphate]
HCI01
  cell viability: 140 ± 73
HCI03
  cell viability: 112
HCI09
  cell viability: 75.6 ± 25
HCI11
  cell viability: 96.6
HCI13
  cell viability: 86.2 ± 30
HCI16
  cell viability: 89.1
UCD52
  cell viability: 73.2 ± 16
WHIM2
  cell viability: 92.7 ± 20
WHIM30
  cell viability: 83.5 ± 1.4

## Nc1ccc(S(=O)(=O)Nc2nccs2)cc1 [Sulfathiazole]
HCI01
  cell viability: 102 ± 30
HCI03
  cell viability: 140
HCI09
  cell viability: 93.4 ± 7.8
HCI11
  cell viability: 84.5
HCI13
  cell viability: 197 ± 28
HCI16
  cell viability: 116
UCD52
  cell viability: 96.5 ± 11
WHIM2
  cell viability: 98.2 ± 6.3
WHIM30
  cell viability: 110 ± 8.6

## Cc1cccc(C)c1NC(=O)C1CCCCN1C.Cl (stereo unspecified) [Mepivacaine HCl]
HCI01
  cell viability: 87.6 ± 1.4
HCI03
  cell viability: 89.2
HCI09
  cell viability: 97.91 ± 0.71
HCI11
  cell viability: 96.2
HCI13
  cell viability: 124 ± 2.2
HCI16
  cell viability: 118
UCD52
  cell viability: 70.4 ± 3.6
WHIM2
  cell viability: 89.7 ± 14
WHIM30
  cell viability: 166 ± 4.5

## Cc1ccc(O)c(C(CCN(C(C)C)C(C)C)c2ccccc2)c1.O=C(O)C(O)C(O)C(=O)O (stereo unspecified) [Tolterodine tartrate]
HCI01
  cell viability: 113 ± 38
HCI03
  cell viability: 101
HCI09
  cell viability: 96.8 ± 7.1
HCI11
  cell viability: 93.6
HCI13
  cell viability: 97.1 ± 18
HCI16
  cell viability: 133
UCD52
  cell viability: 60.5 ± 8.9
WHIM2
  cell viability: 91.5 ± 2.5
WHIM30
  cell viability: 92.5 ± 1.7

## CCCNC(C)C(=O)Nc1c(C)csc1C(=O)OC.Cl (stereo unspecified) [Articaine HCl]
HCI01
  cell viability: 104 ± 4.9
HCI03
  cell viability: 115
HCI09
  cell viability: 116 ± 7
HCI11
  cell viability: 96.9
HCI13
  cell viability: 79.6 ± 10
HCI16
  cell viability: 133
UCD52
  cell viability: 94.3 ± 5.7
WHIM2
  cell viability: 104 ± 18
WHIM30
  cell viability: 129 ± 5.7

## COS(=O)(=O)[O-].C[N+]1(C)CCC(=C(c2ccccc2)c2ccccc2)CC1 [Diphemanil Methylsulfate]
HCI01
  cell viability: 101 ± 3
HCI03
  cell viability: 121
HCI09
  cell viability: 97.8 ± 12
HCI11
  cell viability: 109
HCI13
  cell viability: 119 ± 5.8
HCI16
  cell viability: 84.7
UCD52
  cell viability: 94.5 ± 13
WHIM2
  cell viability: 96.7 ± 19
WHIM30
  cell viability: 161.9 ± 0.26

## Cc1cccc(Nc2ccncc2S(=O)(=O)NC(=O)NC(C)C)c1 [Torsemide]
HCI01
  cell viability: 84.3 ± 43
HCI03
  cell viability: 140
HCI09
  cell viability: 95.4 ± 16
HCI11
  cell viability: 93.5
HCI13
  cell viability: 120 ± 21
HCI16
  cell viability: 127
UCD52
  cell viability: 106 ± 1.8
WHIM2
  cell viability: 106 ± 1.5
WHIM30
  cell viability: 171 ± 13
